Sampled rows, rich in hits. Any-hit rate of the full collection: about 2.4%.
FEN1 inhibitor = inhibitors of human flap endonuclease 1; AID 588795; Recombinant FEN1 flap cleavage, fluorescence, 15 min; Potency, µM (highest dose often 114 µM), for inactives: top-dose activity change, negative = inhibition, usual class: inhibitors; 390,000 tested, 0.35% active; P39748; also: % is scaled to controls: 0 for no effect and ±100 for the full control effect; nearly all actives have a fitted effect of over 65% in size
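Read-out was taken twice, immediately and after 15 min, following addition of 50 nM substrate to 10 nM FEN1 that had sat with test compound for 15 min at room temperature. Curves came from a four-parameter Hill model.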
WRN helicase inh-1 = WRN helicase (human) inhibition. Potency, µM (doses to about 114 µM), for inactives: top-dose activity change, negative = inhibition, actives largely listed as inhibitors. 360,000 tested, 0.46% active. AID 651768. Q14191. WRN helicase unwinding, fluorescent forked duplex, kinetic; also: % is scaled to controls: 0 for no effect and ±100 for the full control effect; nearly all actives have a fitted effect of over 55% in size
Target sequence (Q14191 whole entry, looked up): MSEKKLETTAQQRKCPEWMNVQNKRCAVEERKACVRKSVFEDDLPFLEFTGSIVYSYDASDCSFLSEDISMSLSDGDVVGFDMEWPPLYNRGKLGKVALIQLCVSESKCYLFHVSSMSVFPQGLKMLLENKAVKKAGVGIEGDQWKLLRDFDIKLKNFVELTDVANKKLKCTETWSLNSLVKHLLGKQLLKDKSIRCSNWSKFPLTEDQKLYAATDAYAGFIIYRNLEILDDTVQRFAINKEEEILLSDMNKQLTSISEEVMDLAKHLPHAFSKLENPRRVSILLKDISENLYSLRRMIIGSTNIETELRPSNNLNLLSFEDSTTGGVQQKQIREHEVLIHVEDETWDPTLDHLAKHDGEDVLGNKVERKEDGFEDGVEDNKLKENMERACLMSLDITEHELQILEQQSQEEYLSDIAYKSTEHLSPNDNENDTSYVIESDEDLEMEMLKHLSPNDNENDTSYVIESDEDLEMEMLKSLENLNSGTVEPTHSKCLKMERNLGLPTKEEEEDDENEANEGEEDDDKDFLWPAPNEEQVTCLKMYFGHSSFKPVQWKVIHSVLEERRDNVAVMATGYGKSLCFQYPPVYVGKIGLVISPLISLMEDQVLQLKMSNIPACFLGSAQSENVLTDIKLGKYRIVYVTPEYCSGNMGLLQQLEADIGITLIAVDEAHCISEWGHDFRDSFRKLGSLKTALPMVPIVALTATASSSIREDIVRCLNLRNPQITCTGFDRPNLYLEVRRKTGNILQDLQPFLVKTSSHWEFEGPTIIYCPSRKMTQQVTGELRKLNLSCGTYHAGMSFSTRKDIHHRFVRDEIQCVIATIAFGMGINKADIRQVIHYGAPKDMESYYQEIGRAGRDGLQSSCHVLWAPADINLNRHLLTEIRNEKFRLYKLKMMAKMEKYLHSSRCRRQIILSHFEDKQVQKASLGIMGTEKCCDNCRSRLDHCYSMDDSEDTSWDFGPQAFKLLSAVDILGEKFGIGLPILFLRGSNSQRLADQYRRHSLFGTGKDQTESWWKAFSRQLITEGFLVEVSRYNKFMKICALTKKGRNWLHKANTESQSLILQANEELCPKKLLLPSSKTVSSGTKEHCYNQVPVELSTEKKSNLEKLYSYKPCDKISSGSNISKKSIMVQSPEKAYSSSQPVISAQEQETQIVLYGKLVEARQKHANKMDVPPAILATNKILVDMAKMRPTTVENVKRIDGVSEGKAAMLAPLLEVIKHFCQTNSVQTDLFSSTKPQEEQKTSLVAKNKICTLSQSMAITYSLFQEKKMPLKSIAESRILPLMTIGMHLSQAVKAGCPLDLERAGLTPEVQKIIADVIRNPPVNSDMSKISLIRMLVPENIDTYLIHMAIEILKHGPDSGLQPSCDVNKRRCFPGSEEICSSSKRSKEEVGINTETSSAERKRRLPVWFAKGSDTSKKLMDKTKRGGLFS
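WRN at 20 nM final preincubated with compound 15 min at room temperature; reaction started with 100 nM fluorophore/quencher forked duplex oligonucleotide and 2 mM ATP final. Unwinding followed kinetically by red fluorescence (ex 525, em 598 nm).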
POLB inh = blocks human DNA polymerase beta activity. Pol beta primer extension/strand displacement, fluorescence kinetic. AID 485314. Potency, µM (titrated, usually from 114 µM), for the others: at the highest dose activity change, negative = inhibition, most hits filed as inhibitors. 340,000 tested, 1.3% active. P06746; also: % is scaled to controls: 0 for no effect and ±100 for the full control effect
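Pol beta (10 nM) and compounds were preincubated 15 min at room temperature, then 50 nM substrate (final) started primer extension/strand displacement. Reads were taken at 0 and 10 min; concentration-response data were fitted to a four-parameter Hill equation.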
Pol kappa inh-1 = blocks human DNA polymerase kappa activity; 400,000 tested, 0.53% active; Q9UBT6; Potency, µM (highest dose often 107 µM), inactives show at the highest dose activity, negative = inhibition, usual class: inhibitors; purified Pol kappa, fluorescent DNA synthesis assay, 10 min; also: % is scaled to controls: 0 for no effect and ±100 for the full control effect
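10 nM Pol kappa preincubated 15 min at room temperature with compounds, then reaction started with substrate at 50 nM final. Fluorescence read kinetically at 0 and 10 min; buffer-only wells served as negative control.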
Pol eta inh-1 = DNA polymerase eta (human) inhibition | Q9Y253 | recombinant Pol eta, fluorescent DNA replication assay | Potency, µM (highest dose often 114 µM), for the others: at the top dose activity change, negative = inhibition, hits mostly inhibitors | 390,000 tested, 1.2% active | AID 588591; also: % is scaled to controls: 0 for no effect and ±100 for the full control effect
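Pol eta (10 nM) was preincubated with compounds for 15 min at room temperature, after which fluorescent replication substrate (50 nM final) was added to start the reaction. Fluorescence was read kinetically at 0 and 10 min.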
POLI inh = blocks human DNA polymerase iota activity; Q9UNA4; Pol iota fluorescent replication assay, 10 min; Potency, µM (highest dose often 115 µM), for inactives: at the highest dose activity, negative = inhibition, usual class: inhibitors; 390,000 tested, 1% active; AID 588590
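Fluorescent replication assay read twice, at 0 min and 10 min after adding 50 nM (final) substrate. Enzyme (10 nM) and compounds were first incubated 15 min at room temperature; enzyme-free buffer wells were negative controls.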
Pol kappa inh-2 = confirmation of human DNA polymerase kappa inhibitors; shares compounds with Pol eta inh-1; purified Pol-kappa, fluorescent strand-displacement substrate; Potency, µM, most hits filed as inhibitors; 920 tested, 76% active; AID 720501
Pol eta inh-2 = confirmation of human DNA polymerase eta inhibitors; shares compounds with Pol eta inh-1; Pol eta primer extension, TAMRA/BHQ fluorescence, 10 min; Potency, µM, actives largely listed as inhibitors; 2,600 tested, 64% active
WRN helicase inh-2 = confirmation of human WRN helicase inhibitors; shares compounds with WRN helicase inh-1; WRN helicase DNA unwinding, fluorescence kinetic; Potency, µM (doses to about 57.1 µM), without a hit: at the top dose activity, negative = inhibition, most hits filed as inhibitors; 610 tested, 63% active; also: nearly all actives have a fitted effect of over 65% in size
TO displacement = DNA binding via thiazole orange displacement | shares compounds with WRN helicase inh-1 | thiazole orange DNA binding displacement, fluorescence | Potency, µM (series often up to 57.1 µM), for inactives: at the top dose activity change, negative = inhibition, actives largely listed as inhibitors | 610 tested, 10% active;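 also: drop in dye fluorescence marks compound binding to DNA; % is scaled to controls: 0 for no effect and ±100 for the full control effect; nearly all actives have a fitted effect of over 60% in size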
BLM counter = blocks human BLM helicase in WRN counterscreen; Potency, µM (doses to about 57.1 µM), for the others: at the highest dose activity change, negative = inhibition, usual class: inhibitors; Recombinant BLM helicase DNA unwinding, red fluorescence; shares compounds with WRN helicase inh-1; AID 720503; 610 tested, 60% active; also: nearly all actives have a fitted effect of over 60% in size
Numbers without * were called inactive; i = inactive; ? = inconclusive; . = no result shown; [ ] = dose if it differs, or a comment. Calls follow the shape of the dose curve; as a rule, active = well fitted curve in the direction sought with a large enough effect; inconclusive = small, poorly fitted or top-dose-only effect, or another doubt; inactive = no such curve, though single readings can be large; an effect the other way counts as inactive or inconclusive. Potency is read from the fitted curve at half-maximal effect.

SMILES | FEN1 inhibitor | WRN helicase inh-1 | POLB inh | Pol kappa inh-1 | Pol eta inh-1 | POLI inh | Pol kappa inh-2 | Pol eta inh-2 | WRN helicase inh-2 | TO displacement | BLM counter
O=S(=O)(NCc1cccs1)c1ccc(Cl)s1 | 14% | 1% | 6% | -8% | 0% | -2% | . | . | . | . | .
CC(=O)NN1C(=O)/C(=C/c2ccc(Br)o2)SC1=S | 40µM* | 50µM* | ? | 7.9µM* | 4µM* | 2.5µM* | . | ? | -20% | 2% | -20%
O=C(Nc1cccc(Cl)c1)c1cnc2sc(N3CCCC3)nn2c1=O | -3% | . | 3% | -4% | . | 0% | . | . | . | . | .
CCN(CC)c1ccc(/C=C2/C(=O)c3ccc(C(=O)O)cc3C2=O)cc1 | ? | 35µM* | ? | 79µM* | 3.5µM* | 18µM* | 7.5* | 38* | 24µM* | 96% | ?
Cc1ccc(-c2ccc(/C=C3\C(=O)ON=C3c3ccccc3)o2)c([N+](=O)[O-])c1 | -13% | 40µM* | 29% | -36% | 28µM* | 32µM* | ? | 85* | 22µM* | ? | 22µM*
O=S(=O)(N1CCN(c2nc(-c3cccs3)nc3ccccc23)CC1)C(F)(F)F | -22% | . | . | -5% | . | -8% | . | . | . | . | .
CCc1ccc(C2c3c(oc4ccc(F)cc4c3=O)C(=O)N2c2nc(C)c(C(=O)OC)s2)cc1 (stereo unspecified) | -7% | . | 3% | -9% | -6% | -11% | . | . | . | . | .
C[C@@H]1NC(=O)[C@H](CCC(N)=O)NC(=O)c2cc([N+](=O)[O-])cc(I)c2NCC[C@@H](C(N)=O)NC1=O | 0% | -3% | 20% | 1% | -14% | -2% | . | . | . | . | .
O=C(O)CCCN1C(=O)/C(=C\c2ccco2)SC1=S | 32µM* | ? | 20µM* | 11µM* | 20µM* | 7.1µM* | 42* | 48* | ? | -8% | ?
COc1cc(NC(=O)CN(C)S(=O)(=O)c2ccc3[nH]c4c(c3c2)CCCC4)cc(OC)c1OC | -14% | . | 5% | -6% | -17% | 17% | . | . | . | . | .
CCCN1C(=O)/C(=C\C=C2\N(CC)c3ccccc3C2(C)C)SC1=S | ? | 4.2µM* | -14% | -16% | ? | ? | 53* | . | 14µM* | i | 11µM*
CCCCN(CCC#N)c1ccc(/C=C/c2ccnc3ccccc23)cc1 | -10% | . | . | -2% | . | -21% | . | . | . | . | .
Cc1ccc(C)c(Cn2nnc3c(=O)[nH]c(C(=O)NCc4ccco4)nc32)c1 | -16% | ? | 4% | 89µM* | 32µM* | 22µM* | . | 76* | . | . | .
O=C(O)CN1C(=O)/C(=C\C(Br)=C\c2ccccc2)SC1=S | ? | ? | ? | ? | 8.9µM* | ? | . | 24* | 22µM* | -7% | 22µM*
O=C(O)COc1ccccc1/C=C1\SC(=S)N(NC(=O)c2ccccc2O)C1=O | ? | ? | . | 32µM* | 32µM* | 7.1µM* | 7.5* | ? | ? | -9% | -23%
